Tau fluor cs: counter-screen for tau fibril formation inhibitors; Potency, µM (doses to about 57.7 µM), for inactives: at the top dose activity change, negative = decrease; tau K18 P301L Alexa594 fluorescence, heparin fibrillization; actives 0.93% (n = 280,000); note: nearly all actives have a fitted effect of over 55% in size
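Human K18 P301L tau (15 uM unlabeled plus 0.24 uM Alexa 594-labeled, final) in 100 mM sodium acetate pH 7 was mixed with compound and 20 uM heparin and incubated 6 hr at 37 C.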
Tau fibril FP: blocks human tau fibril formation measured by polarization; actives 0.39% (n = 280,000); K18 P301L tau heparin fibrillization, Alexa594 FP, 6 h; P10636; Potency, µM (doses to about 57.7 µM), without a hit: top-dose activity, negative = inhibition, actives largely listed as inhibitors; note: nearly all actives have a fitted effect of over 55% in size
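FP of Alexa 594-tau after heparin (20 uM) induction. Substrate: human K18 P301L, 15 uM unlabeled, 0.24 uM labeled. Buffer 100 mM sodium acetate pH 7. 6 hr, 37 C.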
Tau fibril ThT: inhibitors of human tau fibril formation, thioflavin T binding. P10636. recombinant tau K18 P301L (four-repeat tau fragment), heparin-induced fibrillization, ThT fluorescence. Potency, µM (top dose mostly 57.4 µM), for inactives: top-dose activity, negative = inhibition, most hits filed as inhibitors. actives 2.1% (n = 270,000). AID 1460; note: nearly all actives have a fitted effect of over 55% in size
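Aggregation was driven by heparin (20 uM final) acting on recombinant tau […] bearing P301L in 100 mM sodium acetate pH 7; fibrils were detected with Thioflavin T.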
VDR inhibitor: blocks the human vitamin D receptor | P11473 | VDR-SRC2-3 peptide fluorescence polarization, 2 h | Potency, µM, for the others: max response, negative = inhibition, actives largely listed as inhibitors | actives 0.93% (n = 400,000)
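Two reagent solutions held at 4 deg C in the dark were dispensed, compounds pinned at 23 nl, and the mixture incubated 2 h at room temperature. Read-out: fluorescence polarization of VDR–SRC2-3 peptide binding.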
Sfp inh: inhibitors of Bacillus subtilis Sfp phosphopantetheinyl transferase | AID 1490 | Biochemical Sfp PPTase activity, qHTS | actives 3.5% (n = 310,000) | Potency, µM, for the others: largest response in the series, negative = inhibition, most hits filed as inhibitors | Q9F4F7;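 note: the enzyme is Sfp with the accession as filed and its product quenches rhodamine fluorescence; 0% = enzyme reaction without inhibitor and -100% = no enzyme wells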
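With Hepes-Na pH 7.6 buffer containing 10 mM MgCl2, Sfp (15 nM) modified BHQ-2-YbbR (12.5 uM) using rhodamine-CoA (5 uM). Two reads 30 minutes apart at 525/598 nm yielded each well's rate.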
PLK1 PBD inh: inhibitors of human PLK1 polo-box domain binding. P53350. actives 2.8% (n = 360,000). Plk1 PBD binding of FITC phosphopeptide, fluorescence polarization. Potency, µM, for inactives: max response, negative = inhibition, most hits filed as inhibitors; note: series mostly up to about 57 µM; nearly all actives have a fitted effect of over 65% in size
Target sequence (P53350 whole entry, looked up, the tested form may be a part): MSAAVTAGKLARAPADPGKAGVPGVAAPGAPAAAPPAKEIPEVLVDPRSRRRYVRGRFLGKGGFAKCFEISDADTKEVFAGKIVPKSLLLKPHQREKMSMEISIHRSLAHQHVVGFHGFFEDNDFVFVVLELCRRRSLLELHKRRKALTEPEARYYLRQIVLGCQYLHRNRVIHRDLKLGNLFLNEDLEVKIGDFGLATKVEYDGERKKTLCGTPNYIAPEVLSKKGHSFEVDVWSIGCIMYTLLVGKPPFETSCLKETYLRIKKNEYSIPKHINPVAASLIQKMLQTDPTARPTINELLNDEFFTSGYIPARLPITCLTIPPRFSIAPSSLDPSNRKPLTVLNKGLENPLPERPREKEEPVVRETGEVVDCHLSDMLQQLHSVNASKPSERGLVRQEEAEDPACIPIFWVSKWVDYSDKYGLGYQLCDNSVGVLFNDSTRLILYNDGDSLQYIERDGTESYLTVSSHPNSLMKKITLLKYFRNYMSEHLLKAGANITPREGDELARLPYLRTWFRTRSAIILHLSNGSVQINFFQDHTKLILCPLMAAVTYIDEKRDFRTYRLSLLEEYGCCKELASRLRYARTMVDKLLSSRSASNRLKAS
* hit, by the source's call; ! = not active in a repeat; [ ] = remark or other dose. This is a sample that favours compounds with a hit; in the whole collection about 6% have one here. Calls come from the whole dose curve; as a rule, active = well fitted curve in the direction sought with a large enough effect; inconclusive = small, poorly fitted or top-dose-only effect, or another doubt; inactive = no such curve, though single readings can be large; an effect the other way counts as inactive or inconclusive. Unless noted, % is set by controls: 0 for no effect and ±100 for the full control effect; potency is the fitted concentration of half-maximal effect.

`Nc1ccc(C(=O)N/N=C\c2ccc(OC(=O)c3ccccc3Cl)cc2)cc1` gave VDR inhibitor -24.6%, Sfp inh 7.9% and PLK1 PBD inh -13.7%.
O=C(/C=C/c1cccc([N+](=O)[O-])c1)Nc1cc(C(=O)O)cc(C(=O)O)c1 was read as Tau fluor cs 4.2%, Tau fibril FP 3.8%, Tau fibril ThT -11.5%, VDR inhibitor 35.5µM*, Sfp inh 9.6% and PLK1 PBD inh 10.6µM*.
COc1ccc(C(C(=O)NCc2ccccc2)n2c(=O)c(-c3ccco3)nc3ccccc32)cc1 (centres undefined) was read as PLK1 PBD inh -17.6%.
Screening CCNC(=O)Oc1ccc[nH]c1=O returned Tau fluor cs -12.1%, Tau fibril FP inconclusive, Tau fibril ThT inconclusive, VDR inhibitor -36.0%, Sfp inh 25.1µM* and PLK1 PBD inh inconclusive.
Screening CN(C)c1ccc(C(=C2C=CC(=[N+](C)C)C=C2)c2ccccc2)cc1 returned VDR inhibitor inconclusive and Sfp inh 50.1µM*.
`C=CCOC(=O)NC(c1ccc(F)c(F)c1)C(C(=O)CCl)C(=O)OC` (centres undefined) gave Tau fluor cs -18.1%, Tau fibril FP inconclusive, Tau fibril ThT -15.4%, VDR inhibitor 44.7µM* and Sfp inh inconclusive.
Cc1cccc(-c2n[nH]c(=S)n2/N=C/C=C/c2ccco2)c1 was read as Tau fluor cs inconclusive, Tau fibril FP -8.5%, Tau fibril ThT inconclusive, VDR inhibitor inconclusive, Sfp inh inconclusive and PLK1 PBD inh -14.1%.
Cc1ccc2nc(SCc3nc(-c4ccc(Cl)cc4)no3)[nH]c2c1 was read as Tau fluor cs 10µM*[quencher], Tau fibril FP 17.8µM*, Tau fibril ThT inconclusive and VDR inhibitor -3.9%.
Screening CNc1nc2[nH]c(=O)c3c(c2s1)OC(N)=C(C#N)C3c1cccc(F)c1 (centres undefined) returned Tau fluor cs 0.6%, Tau fibril FP -3.1%, Tau fibril ThT 1.5%, VDR inhibitor -5.1%, Sfp inh 79.4µM* and PLK1 PBD inh 6.6%.
For CC(C)CC(=O)N1CCN(C(=O)CCC2CCCC2)CC1 the results were Tau fluor cs -0.4%, Tau fibril FP 1.1%, Tau fibril ThT -1.5%, VDR inhibitor -10.4%, Sfp inh 7.7% and PLK1 PBD inh 26.7µM*.
`COc1cc(NS(=O)(=O)c2ccc(NC(=S)NC(=O)c3sc4ccccc4c3Cl)cc2)ncn1` gave Tau fluor cs -9.0%, Tau fibril FP 1.4%, Tau fibril ThT inconclusive, VDR inhibitor inconclusive, Sfp inh -29.8% and PLK1 PBD inh 15µM*.
COCCNC(=O)C1(C)CCCN(C(=O)c2cc(F)cc(F)c2)C1 (centres undefined) was read as PLK1 PBD inh -7.3%.
COC(=O)CC1C(=O)NCCN1C(=S)Nc1ccccc1 (centres undefined) was read as Tau fluor cs -6.0%, Tau fibril FP 1.9%, Tau fibril ThT -8.3%, VDR inhibitor 5.2%, Sfp inh -26.6% and PLK1 PBD inh -6.0%.
For CC1CCCN(c2ncnc3c2nc2n3CCCCC2)C1 (centres undefined) the results were Tau fluor cs -6.5%, Tau fibril FP -0.3%, Tau fibril ThT -4.5% and VDR inhibitor 0.8%.
O=C(CCCN1C(=O)S/C(=C/C=C/c2ccccc2)C1=O)Nc1ccc(C(=O)O)cc1 was read as VDR inhibitor 31.6µM*, Sfp inh 13.8% and PLK1 PBD inh 29.9µM*.
Screening O/N=C/c1ccccc1Oc1ccccc1 returned Tau fluor cs -4.9%, Tau fibril FP -4.3%, Tau fibril ThT -4.8%, VDR inhibitor -8.5%, Sfp inh 3.2% and PLK1 PBD inh -3.5%.
COc1cccc(CNC(=O)CCCCCn2c(=S)[nH]c3ccc(N4CCOCC4)cc3c2=O)c1 was read as Tau fluor cs -11.5%, Tau fibril FP 0.3%, Tau fibril ThT 2.1% and Sfp inh 79.4µM*.
Screening O=C(O)c1ccc(N/N=C/c2ccc(OC(=O)c3ccccc3Cl)cc2)cc1 returned Tau fluor cs inconclusive, Tau fibril FP 2.6%, Tau fibril ThT inconclusive, VDR inhibitor -8.4%, Sfp inh -6.8% and PLK1 PBD inh 29.9µM*.
Screening COCc1cc(C)nc(SCc2ccc(F)cc2)c1C#N returned VDR inhibitor -27.5%, Sfp inh -18.6% and PLK1 PBD inh 23.8µM*.
`C=CCn1c(O)c(N=NC(=S)Nc2ccc(OC)c(Cl)c2)c2ccccc21` gave Tau fluor cs inconclusive, Tau fibril FP 3.3%, Tau fibril ThT inconclusive, VDR inhibitor -9.0%, Sfp inh 1.78µM* and PLK1 PBD inh -8.5%.
Screening CCc1nc2c(OCc3ccccc3)cccn2c1N(Cc1ccccc1)C(C)=O returned PLK1 PBD inh -8.6%.
Cc1c(Cl)cccc1NC(=S)N1CCN(C(=O)c2ccco2)CC1 was read as VDR inhibitor -26.2%, Sfp inh 5.2% and PLK1 PBD inh -8.3%.
Screening CC1C/C(=C/c2cccn2C)C(=O)/C(=C/c2cccn2C)C1 (centres undefined) returned Tau fluor cs inconclusive, Tau fibril FP -14.5%, Tau fibril ThT inconclusive, VDR inhibitor -9.3%, Sfp inh inconclusive and PLK1 PBD inh 14.0%.
For Cc1ccc(S(=O)(=O)Nc2ccccc2F)cc1C(=O)NCc1ccco1 the results were VDR inhibitor -10.8% and PLK1 PBD inh -1.2%.
Screening COc1ccc2[nH]c3c(=O)n(Cc4ccc(C(=O)N5CCC(C(N)=O)CC5)cc4)c(=S)[nH]c3c2c1 returned Tau fluor cs -25.4%, Tau fibril FP -4.4%, Tau fibril ThT inconclusive, VDR inhibitor inconclusive, Sfp inh 22.4µM* and PLK1 PBD inh 21.2µM*.
Screening COc1ccc(CNC(=O)c2ccc(NC(=O)N3CCSc4ncccc43)cc2)c(OC)c1 returned Tau fluor cs -11.9%, Tau fibril FP -7.3%, Tau fibril ThT -7.0% and VDR inhibitor -2.1%.
For C=CCn1c(SCC(=O)c2ccc(CNC(C)=O)o2)nc2scc(C3CC3)c2c1=O the results were Tau fluor cs -25.8%, Tau fibril FP -6.2%, Tau fibril ThT inconclusive, VDR inhibitor -14.8%, Sfp inh 44.7µM* and PLK1 PBD inh 29.9µM*.
For COc1ccc(N=Nc2ccc3ccccc3c2)c(O)c1 the results were VDR inhibitor -9.1%, Sfp inh inconclusive and PLK1 PBD inh -11.7%.

High-throughput results as filed in PubChem.
